Test results reported in the supplement of paper PMC6555819.

Columns and labels:
Assay in all cases: PBM binding z-score (relative to random genomic background probes); higher = stronger binding; sequences stand for … in GC…GCGATTGACAGCGTAGAATGAAGG
[1] = tested on: FXR:RXRa (NR concentration 270 nM, RXRa partner concentration 90 nM)
Outline: (§1)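 Binding z-scores take random background probes as their reference. They come from custom Agilent 4×180K protein-binding microarrays incubated 1 h with ligand-free nuclear receptor dimers, with antibodies against each partner (one per run) detecting binding. Scanned fluorescence was regression-normalized.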

[2] = tested on: LXRa:RXRa (NR concentration 270 nM, RXRa partner concentration 90 nM)
Outline: as §1

[3] = tested on: LXRa homodimer (NR concentration 270 nM)
Outline: as §1

[4] = tested on: LXRb:RXRa (NR concentration 270 nM, RXRa partner concentration 90 nM)
Outline: as §1

[5] = tested on: LXRb homodimer (NR concentration 270 nM)
Outline: as §1

[6] = tested on: PPARa:RXRa (NR concentration 270 nM, RXRa partner concentration 90 nM)
Outline: as §1

[7] = tested on: PPARg:RXRa (NR concentration 180 nM, RXRa partner concentration 90 nM)
Outline: as §1

[8] = tested on: PPARg:RXRa 270nM:90nM, anti-RXR (NR concentration 270 nM, RXRa partner concentration 90 nM)
Outline: as §1

[9] = tested on: PPARg:RXRa 30nM:10nM, anti-RXR (NR concentration 30 nM, RXRa partner concentration 10 nM)
Outline: as §1

[10] = tested on: PPARg:RXRa 90nM:30nM, anti-RXR (NR concentration 90 nM, RXRa partner concentration 30 nM)
Outline: as §1

[11] = tested on: PPARg:RXRa DBDmut IVT, anti-RXR (DBD mutation: RXRa K156A/R161A, NR concentration 270 nM, RXRa partner concentration 90 nM)
Outline: as §1

[12] = tested on: PPARg:RXRa IVT, anti-PPARg (NR concentration 270 nM, RXRa partner concentration 90 nM)
Outline: as §1

[13] = tested on: PPARg DBDmut:RXRa IVT, anti-PPARg (DBD mutation: PPARg1 K132A/R137A, NR concentration 270 nM, RXRa partner concentration 90 nM)
Outline: as §1

[14] = tested on: PPARg DBDmut IVT, anti-PPARg (DBD mutation: PPARg1 K132A/R137A, NR concentration 270 nM)
Outline: as §1

[15] = tested on: PPARg homodimer (NR concentration 180 nM)
Outline: as §1

[16] = tested on: PXR:RXRa (NR concentration 270 nM, RXRa partner concentration 90 nM)
Outline: as §1

[17] = tested on: PXR homodimer (NR concentration 270 nM)
Outline: as §1

[18] = tested on: RARa:RXR (NR concentration 270 nM, RXRa partner concentration 90 nM)
Outline: as §1

[19] = tested on: RARa homodimer (NR concentration 270 nM)
Outline: as §1

[20] = tested on: RARb:RXRa (NR concentration 270 nM, RXRa partner concentration 90 nM)
Outline: as §1

| Sequence | PBM binding z-score [1] | PBM binding z-score [2] | PBM binding z-score [3] | PBM binding z-score [4] | PBM binding z-score [5] | PBM binding z-score [6] | PBM binding z-score [7] | PBM binding z-score [8] | PBM binding z-score [9] | PBM binding z-score [10] | PBM binding z-score [11] | PBM binding z-score [12] | PBM binding z-score [13] | PBM binding z-score [14] | PBM binding z-score [15] | PBM binding z-score [16] | PBM binding z-score [17] | PBM binding z-score [18] | PBM binding z-score [19] | PBM binding z-score [20] |
| --- | --- | --- | --- | --- | --- | --- | --- | --- | --- | --- | --- | --- | --- | --- | --- | --- | --- | --- | --- | --- |
| AGAATGAGGTAAAGATCAGGGAAACAGAATACAT | 0.438 | 0.311 | -0.176 | 0.517 | -0.108 | 0.991 | 2 | 2.05 | 0.928 | 1.67 | 1.72 | 1.73 | 1.8 | 0.935 | 0.296 | 0.125 | 0.151 | 0.265 | 0.446 | 0.258 |
| AGAACGAGGGCACCCTGAGTTGATAGCAGAGTAG | 0.236 | 0.52 | -0.169 | -0.0951 | -0.924 | 1.6 | 1.55 | 1.27 | 0.134 | 0.693 | 3.24 | 2.84 | 0.579 | -0.333 | 0.0786 | 1.29 | 0.283 | 0.732 | -0.996 | 2.16 |
| TGAATGAAGTTATAAGATCAGGGAACGTTGCAAA | -0.521 | -0.697 | -0.369 | -0.457 | -0.454 | -0.296 | 0.116 | -0.239 | 0.157 | -0.0808 | -1.2 | -0.333 | 0.559 | 0.214 | -0.63 | -0.502 | -0.359 | -0.42 | 0.115 | -1.82 |
| ACTAGCAGGCCAAGTTTGGGGCACTCAAACAAAG | -0.415 | -0.546 | -0.667 | -0.397 | -1.03 | -0.148 | -0.208 | -0.509 | -0.663 | -0.441 | 0.771 | 0.921 | -0.182 | -0.0456 | -0.843 | -0.333 | -0.763 | 0.00988 | -0.881 | 0.744 |
| GCTAGCAGGCGATTTGGGTCACTCAATGACGGGC | 0.0524 | -0.217 | -0.513 | -0.281 | -0.929 | 1.48 | 0.632 | 0.575 | -0.192 | 0.427 | 1.67 | 2.53 | -0.476 | -0.307 | -0.254 | 0.00388 | -0.474 | 0.575 | -0.848 | 0.752 |
| ATACCAACGTGATCGTGAGGTCGTTGATACTAAC | 0.885 | 0.498 | 0.494 | 0.84 | -0.123 | 0.65 | 0.385 | -0.0479 | -0.202 | -0.163 | -0.625 | 0.0964 | 0.725 | 0.527 | 0.699 | 1.67 | 0.835 | 1.23 | -0.137 | 0.259 |
| CCGACTGGGGCAGAAAGGTTACCACACCATCCGG | 0.286 | 0.428 | 0.0458 | 0.833 | -1.17 | 2.21 | 1.74 | 2.66 | 0.555 | 2.13 | 1.83 | 1.76 | -0.724 | -0.799 | 0.71 | 0.929 | -0.219 | 1.85 | 0.0999 | 1.92 |
| ACAGAGAGGTGATGAAGGTAACTCAGGCTATCAT | 0.1 | -0.0398 | -0.296 | 0.23 | 0.0774 | 0.952 | 0.708 | 0.305 | 0.188 | 0.328 | 1.04 | 1.11 | 0.359 | -0.0267 | 0.505 | 0.0565 | 0.268 | 0.393 | 0.478 | 0.825 |
| ACAGACAGGTGAGTGAAGGTAACTCCGCTGGACG | 0.216 | -0.067 | -0.195 | -0.498 | -0.566 | 0.0372 | 0.503 | -0.251 | 0.0064 | -0.389 | 0.529 | 0.681 | -0.384 | -0.279 | -0.155 | -0.132 | -0.203 | 0.0904 | -0.274 | 0.621 |
| CCTGCTAGGGCAATGGTCAGCTAAAGCAGCTCGC | -0.321 | -0.261 | -0.651 | -0.809 | -1.23 | 0.614 | 1.75 | 3.28 | 0.695 | 2.57 | 1.55 | 1.76 | -1.07 | -1.49 | -0.322 | -0.655 | -0.95 | -0.343 | -1.1 | 1.15 |
| GGAGACAGGTGAAACGCAGGTAACTCAGGGTGGC | 0.0373 | 0.224 | -0.296 | -0.0924 | -0.712 | 1.03 | 0.617 | 0.0474 | -0.768 | -0.000912 | 0.957 | 0.901 | -1.26 | -0.98 | -0.102 | -0.298 | -0.332 | 0.137 | -0.68 | 0.904 |
| ATATGTAGGTTAGCTGGGGTCATTGAGACTAGGC | 4.97 | 5.62 | 2.48 | 4.62 | 1.35 | 5.24 | 5.52 | 5.03 | 2.46 | 4.26 | 6.54 | 6.07 | 2.23 | 1.29 | 2.75 | 6.11 | 3.42 | 5.49 | 0.751 | 2.9 |
| CAAACTAGGTCAGCGGAAGGTCAAAGTCCGCATG | 4.7 | 5.1 | 3.95 | 4.3 | 0.622 | 5.61 | 7.65 | 6.54 | 4.12 | 6.37 | 7.81 | 8.08 | 3.33 | 1.19 | 5.64 | 5.42 | 1.11 | 6.59 | 1.75 | 4.89 |
| ATATGTAGGTTAAGGGGCATTCAGGTTGGTTCGC | 1.42 | 2 | 1.15 | 2.75 | 1.48 | 5.25 | 9.21 | 8.26 | 8.39 | 9.63 | 7.2 | 7.11 | 2.3 | 1.88 | 2.29 | 2.12 | 1.83 | 1.92 | 1.47 | 1.78 |
| GCAGACAGGTGAAACGCAGGTGACTCAGGGTGGC | 0.0191 | 0.00841 | -0.506 | -0.401 | -1.12 | 1.18 | 0.635 | 0.413 | -0.264 | -0.0702 | 0.661 | 1.27 | -0.57 | -0.659 | -0.182 | 0.074 | -0.467 | 0.675 | -0.193 | 1.01 |
| TCTTGCAGGCCAGAGGGTCACTCAAGAGGTACGG | 1.13 | 1.04 | -0.621 | 1.3 | -0.52 | 2.81 | 1.99 | 3.39 | 2.63 | 3.38 | 1.23 | 1.74 | 0.108 | 0.193 | 1.21 | 1.65 | -0.469 | 2.21 | -0.686 | 2.44 |
| CCTTACGGGTCTCTGACAGGTTATAGCATTTGGA | -0.234 | 0.159 | -0.00475 | -0.0139 | -0.262 | 0.166 | 0.168 | 0.115 | -0.351 | -0.00111 | 0.625 | -0.443 | -0.515 | -0.237 | 0.678 | -0.13 | -0.251 | 0.185 | 0.262 | 0.256 |
| CAAACTAGGTCAAAGGTCGAAGTCGAGCCAACCA | 7.06 | 5.62 | 1.41 | 4.93 | 0.909 | 7.28 | 13.9 | 11.2 | 14.3 | 13.6 | 8.87 | 9.27 | 5.32 | 3.95 | 3.95 | 5.77 | 0.27 | 8.46 | 0.524 | 4.71 |
